For orientation: AC50 means the midpoint of the concentration-response curve, whichever way the signal moves.

Test [1] is described as follows: ATG_TAL_CIS: Attagene CIS-FACTORIAL HepG2 Assay for human TAL Basal Promoter (AID 2282966; active = hit-call score of the fitted dose curve at least 0.9, where 1 is the maximum; inactive = score below 0.9;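 note: background control endpoint measuring basal TAL promoter reporter mRNA not a specific factor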). As to conditions: HepG2 Attagene cis-factorial TAL promoter reporter; actives raise or lower the signal. The gist of the method:
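Human hepatoma HepG2 cells, transfected with promoter-regulated reporter units, were treated 24 h. Reporter transcript levels, measured through RT-PCR and capillary electrophoresis, were fitted for gain or loss relative to DMSO.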

Test [2] is described as follows: ATG_TGFb_CIS: Attagene CIS-FACTORIAL HepG2 Assay for human Transforming Growth Factor (TGF) (AID 2282967; active = hit-call score of the fitted dose curve at least 0.9, where 1 is the maximum; inactive = score below 0.9). To be noted: HepG2 Attagene CIS TGFb reporter, mRNA transcription; actives raise or lower the signal. The essentials: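 Endogenous TGFB1-linked transcription factor activity read as reporter mRNA via RT-PCR and capillary electrophoresis, 24 h after dosing transiently transfected HepG2 cells. Gain or loss of signal fitted relative to DMSO.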

A short description of test [3]: ATG_VDRE_CIS: Attagene CIS-FACTORIAL HepG2 Assay for human Vitamin D Receptor Element (VDRE) (AID 2282968; active = hit-call score of the fitted dose curve at least 0.9, where 1 is the maximum; inactive = score below 0.9). As to conditions: HepG2 VDRE cis-reporter transcription, actives raise or lower the signal. The essentials:
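Steps: transfect HepG2 with multiple reporter transcription units; dose chemicals 24 h; isolate RNA; RT-PCR; label with 6-FAM primer extension; HpaI digest; capillary electrophoresis. Curves fitted both directions against DMSO.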

In test [4] the target is Steroid hormone receptor ERR1 (Homo sapiens) (UniProt P11474). The test is described as follows: ATG_ERRa_TRANS: Attagene TRANS-FACTORIAL HepG2 Assay for human Estrogen-Related Receptor alpha (ERRa) (AID 2282971). To be noted: HepG2 Attagene TRANS reporter, ERRa transactivation. The essentials: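 Signal gain relative to DMSO for an ERRa-Gal4 chimeric receptor, read as reporter mRNA by RT-PCR/capillary electrophoresis. Human HepG2 liver cells, transient multiplex reporter transfection, 24 h chemical exposure.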
Steroid hormone receptor ERR1 (Homo sapiens), sequence (P11474 whole entry, looked up, the tested form may be a part): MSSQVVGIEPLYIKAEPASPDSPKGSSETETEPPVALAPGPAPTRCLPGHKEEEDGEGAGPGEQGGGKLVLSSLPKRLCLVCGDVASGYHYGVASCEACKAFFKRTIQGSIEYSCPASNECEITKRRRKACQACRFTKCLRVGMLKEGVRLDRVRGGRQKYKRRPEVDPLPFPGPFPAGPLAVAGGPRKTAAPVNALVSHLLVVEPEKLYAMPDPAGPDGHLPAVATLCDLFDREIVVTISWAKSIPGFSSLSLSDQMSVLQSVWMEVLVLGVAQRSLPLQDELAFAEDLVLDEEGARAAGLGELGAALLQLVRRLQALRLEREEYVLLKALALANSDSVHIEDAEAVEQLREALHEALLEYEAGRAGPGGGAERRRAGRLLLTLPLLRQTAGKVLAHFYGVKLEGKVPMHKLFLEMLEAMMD

In test [5] the target is X-box-binding protein 1 (Homo sapiens) (UniProt P17861). The test is described as follows: ATG_Xbp1_CIS: Attagene CIS-FACTORIAL HepG2 Assay for human X-box Binding Protein 1 (XBP1) (AID 2282972; active = hit-call score of the fitted dose curve at least 0.9, where 1 is the maximum; inactive = score below 0.9). As to conditions: HepG2 XBP1 cis-element reporter, Attagene multiplex; actives raise or lower the signal. The gist of the method: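 Reporter transcripts were quantified by RT-PCR with fluorescent primer extension and capillary electrophoresis after 24 h chemical exposure. Cells: transiently transfected HepG2 carrying cis-regulated reporter constructs; data fitted bidirectionally relative to DMSO.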
X-box-binding protein 1 (Homo sapiens), sequence (P17861 whole entry, looked up): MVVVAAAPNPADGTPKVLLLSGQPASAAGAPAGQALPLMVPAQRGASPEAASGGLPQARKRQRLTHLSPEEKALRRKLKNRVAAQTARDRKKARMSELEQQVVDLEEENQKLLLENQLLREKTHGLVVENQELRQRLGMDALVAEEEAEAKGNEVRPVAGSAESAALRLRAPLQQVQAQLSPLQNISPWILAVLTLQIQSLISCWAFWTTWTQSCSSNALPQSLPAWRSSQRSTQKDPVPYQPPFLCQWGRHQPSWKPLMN

Test [6] concerns the target Androgen receptor (Homo sapiens) (UniProt P10275). Nature of the test: ATG_AR_TRANS: Attagene TRANS-FACTORIAL HepG2 Assay for human Androgen Receptor (AR) (AID 2282973). To be noted: HepG2 Attagene TRANS-FACTORIAL AR reporter transcription. The gist of the method: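 Chimeric nuclear receptor–Gal4 activity was assessed in human HepG2 hepatocytes after 24 h chemical dosing. Induced reporter mRNA was detected via labelled RT-PCR fragments on capillary electrophoresis, and gain of signal was analysed against DMSO.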

The nature of test [7]: ATG_M_19_TRANS: Attagene TRANS-FACTORIAL HepG2 Assay for M19 Transcription Factor (Internal Marker) (AID 2282974). To be noted: HepG2 Attagene TRANS-FACTORIAL M19 internal marker reporter. The essentials: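 Using RT-PCR and capillary electrophoresis, reporter mRNA from transiently transfected human HepG2 cells was quantified following 24 h exposure; activity was fitted in the positive direction against DMSO.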

Test [8] concerns the target Estrogen-related receptor gamma (Homo sapiens) (UniProt P62508). The test is described as follows: ATG_ERRg_TRANS: Attagene TRANS-FACTORIAL HepG2 Assay for human Estrogen-Related Receptor gamma (ERRg) (AID 2282977).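 Note: hits increase reporter signal over DMSO so potencies reflect activators.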 To be noted: HepG2 Attagene TRANS reporter, ERRg transactivation. The gist of the method:
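Exogenous NR-Gal4 chimera activity measured as reporter transcript induction after 24 h in transiently transfected HepG2 cells. RNA reverse-transcribed, PCR-amplified, 6-FAM-labelled and resolved by capillary electrophoresis; increase over DMSO baseline.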

The target of test [9] is Oxysterols receptor LXR-alpha (Homo sapiens) (UniProt Q13133). Nature of the test: ATG_LXRa_TRANS: Attagene TRANS-FACTORIAL HepG2 Assay for human Liver X Receptor alpha (LXRa) (AID 2282980). To be noted: HepG2 Attagene TRANS reporter, LXRa transactivation. The gist of the method:
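In this multiplexed TRANS system, compounds act on HepG2 cells carrying GAL4-UAS reporter units and a receptor-GAL4 fusion for 24 h. Induced reporter RNA is amplified, fluorescently labelled and sized by capillary electrophoresis, with DMSO as baseline.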

Test [10] has as its target Oxysterols receptor LXR-beta (Homo sapiens) (UniProt P55055). Nature of the test: ATG_LXRb_TRANS: Attagene TRANS-FACTORIAL HepG2 Assay for human Liver X Receptor beta (LXRb) (AID 2282981). As to conditions: HepG2 Attagene TRANS GAL4-LXRb reporter, mRNA. The gist of the method:
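Measures induction of a Gal4-driven reporter transcript in HepG2 cells expressing an exogenous LXRb-Gal4 fusion. Cells are exposed to compound for 24 h before RNA isolation and RT-PCR with capillary electrophoresis detection.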

Test [11] addresses Hepatocyte nuclear factor 4-alpha (Homo sapiens) (UniProt P41235). The test is described as follows: ATG_HNF4a_TRANS: Attagene TRANS-FACTORIAL HepG2 Assay for human Hepatocyte Nuclear Factor 4 alpha (HNF4a) (AID 2282982). As to conditions: HepG2 HNF4a transactivation reporter, mRNA readout. The gist of the method:
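In this trans-factorial format, a chimeric HNF4a-GAL4 fusion drives a GAL4-UAS reporter in transfected HepG2 liver cells. After 24 h treatment, reporter mRNA induction is measured by RT-PCR with capillary electrophoresis, relative to DMSO.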

Test [12] in a line: ATG_M_06_TRANS: Attagene TRANS-FACTORIAL HepG2 Assay for M06 Transcription Factor (Internal Marker) (AID 2282983). To be noted: HepG2 Attagene TRANS M06 internal marker reporter. The essentials:
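Multi-reporter-transfected HepG2, 24 h treatment; reporter transcripts quantified via RT-PCR, primer-extension labelling and CE. DMSO-normalized gain-of-signal fit.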

For test [13], the target named is Transcriptional activator Myb (Homo sapiens) (UniProt P10242). The test is described as follows: ATG_Myb_CIS: Attagene CIS-FACTORIAL HepG2 Assay for human Myeloblastosis (Myb) Proto-Oncogene Transcription Factor (AID 2282986; active = hit-call score of the fitted dose curve at least 0.9, where 1 is the maximum; inactive = score below 0.9). As to conditions: HepG2 Attagene CIS-FACTORIAL Myb reporter transcription; actives raise or lower the signal. The essentials:
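In this HepG2 transient-transfection format, cis-regulated reporter mRNA is quantified 24 h post-dosing by RT-PCR with capillary electrophoresis, fitted bidirectionally to DMSO baseline.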

For test [14], the target named is Estrogen receptor (Homo sapiens) (UniProt P03372). Nature of the test: ATG_ERa_TRANS: Attagene TRANS-FACTORIAL HepG2 Assay for human Estrogen Receptor alpha (ERa) (AID 2282970). As to conditions: HepG2 Attagene TRANS ERa GAL4 reporter, mRNA. The gist of the method: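 Signal derives from fluorescence of labelled reporter PCR fragments separated by capillary electrophoresis. HepG2 cells transiently carrying multiple GAL4-UAS reporter units were treated 24 hours, and induction above DMSO baseline was fitted as activity.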
Estrogen receptor (Homo sapiens), sequence (P03372 whole entry, looked up, the tested form may be a part): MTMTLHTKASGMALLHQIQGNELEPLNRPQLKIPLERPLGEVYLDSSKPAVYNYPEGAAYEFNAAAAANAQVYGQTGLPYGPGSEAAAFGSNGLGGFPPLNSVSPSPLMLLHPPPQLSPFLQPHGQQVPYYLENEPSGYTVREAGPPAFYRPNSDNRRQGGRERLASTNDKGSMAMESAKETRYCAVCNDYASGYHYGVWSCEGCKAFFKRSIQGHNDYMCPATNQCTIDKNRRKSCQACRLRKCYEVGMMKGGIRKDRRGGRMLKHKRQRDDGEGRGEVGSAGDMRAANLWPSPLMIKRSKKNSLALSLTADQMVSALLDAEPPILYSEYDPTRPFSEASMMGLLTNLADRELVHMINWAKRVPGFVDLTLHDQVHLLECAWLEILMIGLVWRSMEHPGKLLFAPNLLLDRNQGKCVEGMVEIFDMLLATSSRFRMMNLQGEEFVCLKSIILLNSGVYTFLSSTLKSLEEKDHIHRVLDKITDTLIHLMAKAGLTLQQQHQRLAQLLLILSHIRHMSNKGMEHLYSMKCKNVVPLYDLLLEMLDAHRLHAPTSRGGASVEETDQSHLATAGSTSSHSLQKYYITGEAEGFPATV

The target of test [15] is Bile acid receptor (Homo sapiens) (UniProt Q96RI1). Nature of the test: ATG_FXR_TRANS: Attagene TRANS-FACTORIAL HepG2 Assay for Farnesoid X Receptor (FXR) (AID 2282979).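 Note: hits raise reporter mRNA above DMSO so AC50 marks FXR activation.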 To be noted: HepG2 Attagene TRANS FXR-GAL4 reporter transcription. The gist of the method:
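After 24 h chemical treatment of transfected HepG2 cells, GAL4-UAS reporter transcripts driven by an exogenous FXR-GAL4 fusion were measured by RT-PCR and capillary electrophoresis. Increases over DMSO were fitted.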

The nature of test [16]: ATG_M_32_TRANS: Attagene TRANS-FACTORIAL HepG2 Assay for M32 Transcription Factor (Internal Marker) (AID 2282984). To be noted: HepG2 Attagene TRANS M32 internal marker reporter. The essentials:
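After 24 h dosing of transfected HepG2 cells, total RNA was reverse-transcribed, reporter sequences PCR-amplified, 6-FAM labelled by primer extension and HpaI-digested before capillary electrophoresis. Signal increase over DMSO was fitted.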

Test [17] concerns the target Nuclear receptor subfamily 4 group A member 2 (Homo sapiens) (UniProt P43354). Nature of the test: ATG_NURR1_TRANS: Attagene TRANS-FACTORIAL HepG2 Assay for human Nuclear Receptor Related Protein 1 (NURR1) (AID 2282985). To be noted: HepG2 Attagene TRANS reporter, mRNA readout. The gist of the method: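 Chimeric NR-Gal4 fusion activity measured in HepG2 after 24 h treatment. Reporter transcripts detected by RT-PCR and capillary electrophoresis fluorescence; positive-direction curve fitting against DMSO.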

Test [18] can be described thus: ATG_GAL4_TRANS: Attagene TRANS-FACTORIAL HepG2 Assay for GAL4 (Internal Marker) (AID 2282976). As to conditions: HepG2 Attagene TRANS GAL4 internal marker reporter. The gist of the method: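 Liver HepG2 line bearing multiplexed GAL4-UAS reporter constructs; 24 h chemical treatment. Transcripts were quantified as fluorescent fragments on capillary electrophoresis after RT-PCR and HpaI cut, with activity fitted upward from DMSO.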

SMILES strings stand for the structures. Results filed as inconclusive are left out. Activity calls are given as the source filed them. Rule for the calls, unless noted: active = hit-call score of the fitted dose curve at least 0.9, where 1 is the maximum; inconclusive = response in the unintended direction; inactive = score below 0.9.

Hepatocyte nuclear factor 4-alpha (Homo sapiens), sequence (P41235 whole entry, looked up, the tested form may be a part): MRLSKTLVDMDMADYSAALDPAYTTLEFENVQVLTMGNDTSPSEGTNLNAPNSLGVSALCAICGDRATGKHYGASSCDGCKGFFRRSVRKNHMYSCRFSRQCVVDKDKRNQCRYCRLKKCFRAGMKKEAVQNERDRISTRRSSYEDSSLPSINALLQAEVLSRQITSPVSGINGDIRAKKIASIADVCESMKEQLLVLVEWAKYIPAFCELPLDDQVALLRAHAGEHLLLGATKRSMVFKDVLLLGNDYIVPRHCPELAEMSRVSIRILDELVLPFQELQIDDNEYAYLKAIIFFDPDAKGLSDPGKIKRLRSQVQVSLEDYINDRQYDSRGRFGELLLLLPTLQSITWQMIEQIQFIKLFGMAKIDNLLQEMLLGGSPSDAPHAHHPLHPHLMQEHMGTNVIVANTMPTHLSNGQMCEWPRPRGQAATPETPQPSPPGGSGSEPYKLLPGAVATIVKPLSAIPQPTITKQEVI
Nuclear receptor subfamily 4 group A member 2 (Homo sapiens), sequence (P43354 whole entry, looked up, the tested form may be a part): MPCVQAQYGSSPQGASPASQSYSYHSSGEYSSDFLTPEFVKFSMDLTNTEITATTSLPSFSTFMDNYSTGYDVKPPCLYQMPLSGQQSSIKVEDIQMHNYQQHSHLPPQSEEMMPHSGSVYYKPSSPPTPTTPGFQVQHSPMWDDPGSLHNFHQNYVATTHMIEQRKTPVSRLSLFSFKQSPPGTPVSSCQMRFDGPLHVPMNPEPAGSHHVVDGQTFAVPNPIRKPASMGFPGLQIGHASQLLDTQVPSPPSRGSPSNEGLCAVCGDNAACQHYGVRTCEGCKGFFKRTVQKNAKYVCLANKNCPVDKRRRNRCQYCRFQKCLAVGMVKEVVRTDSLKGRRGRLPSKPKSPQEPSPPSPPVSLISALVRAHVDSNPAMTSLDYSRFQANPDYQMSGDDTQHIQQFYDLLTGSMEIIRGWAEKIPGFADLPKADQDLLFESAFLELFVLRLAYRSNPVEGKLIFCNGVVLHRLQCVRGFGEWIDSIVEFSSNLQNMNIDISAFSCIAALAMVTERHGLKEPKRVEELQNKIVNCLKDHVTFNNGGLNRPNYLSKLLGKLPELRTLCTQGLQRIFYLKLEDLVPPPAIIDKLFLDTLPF
Oxysterols receptor LXR-alpha (Homo sapiens), sequence (Q13133 whole entry, looked up, the tested form may be a part): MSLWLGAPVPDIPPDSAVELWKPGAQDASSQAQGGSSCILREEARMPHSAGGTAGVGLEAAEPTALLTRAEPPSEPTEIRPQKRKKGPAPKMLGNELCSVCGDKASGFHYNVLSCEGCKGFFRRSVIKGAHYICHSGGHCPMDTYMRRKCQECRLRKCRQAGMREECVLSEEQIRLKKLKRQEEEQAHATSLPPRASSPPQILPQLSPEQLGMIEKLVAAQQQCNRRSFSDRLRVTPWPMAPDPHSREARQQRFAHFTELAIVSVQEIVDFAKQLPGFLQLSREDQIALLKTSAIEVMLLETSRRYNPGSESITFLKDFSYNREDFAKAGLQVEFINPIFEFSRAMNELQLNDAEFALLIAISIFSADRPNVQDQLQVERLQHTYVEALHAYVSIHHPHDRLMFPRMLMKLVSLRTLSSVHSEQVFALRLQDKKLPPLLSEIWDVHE
Transcriptional activator Myb (Homo sapiens), sequence (P10242 whole entry, looked up): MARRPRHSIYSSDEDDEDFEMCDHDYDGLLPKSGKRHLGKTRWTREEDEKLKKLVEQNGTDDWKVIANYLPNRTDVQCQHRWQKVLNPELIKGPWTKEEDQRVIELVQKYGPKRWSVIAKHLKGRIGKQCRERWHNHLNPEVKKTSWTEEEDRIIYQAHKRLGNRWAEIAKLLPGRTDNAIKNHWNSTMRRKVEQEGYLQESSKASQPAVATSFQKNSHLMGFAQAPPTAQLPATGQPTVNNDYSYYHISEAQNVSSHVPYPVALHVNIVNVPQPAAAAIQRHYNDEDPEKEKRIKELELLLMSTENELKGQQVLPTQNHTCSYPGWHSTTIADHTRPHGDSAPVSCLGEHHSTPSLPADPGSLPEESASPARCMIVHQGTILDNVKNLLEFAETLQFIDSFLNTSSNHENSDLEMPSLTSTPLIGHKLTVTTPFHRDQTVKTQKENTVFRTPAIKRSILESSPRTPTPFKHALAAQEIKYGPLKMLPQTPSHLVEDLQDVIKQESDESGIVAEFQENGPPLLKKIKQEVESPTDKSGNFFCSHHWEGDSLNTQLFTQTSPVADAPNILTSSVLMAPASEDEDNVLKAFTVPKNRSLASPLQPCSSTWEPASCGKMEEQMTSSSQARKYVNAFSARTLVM
Bile acid receptor (Homo sapiens), sequence (Q96RI1 whole entry, looked up, the tested form may be a part): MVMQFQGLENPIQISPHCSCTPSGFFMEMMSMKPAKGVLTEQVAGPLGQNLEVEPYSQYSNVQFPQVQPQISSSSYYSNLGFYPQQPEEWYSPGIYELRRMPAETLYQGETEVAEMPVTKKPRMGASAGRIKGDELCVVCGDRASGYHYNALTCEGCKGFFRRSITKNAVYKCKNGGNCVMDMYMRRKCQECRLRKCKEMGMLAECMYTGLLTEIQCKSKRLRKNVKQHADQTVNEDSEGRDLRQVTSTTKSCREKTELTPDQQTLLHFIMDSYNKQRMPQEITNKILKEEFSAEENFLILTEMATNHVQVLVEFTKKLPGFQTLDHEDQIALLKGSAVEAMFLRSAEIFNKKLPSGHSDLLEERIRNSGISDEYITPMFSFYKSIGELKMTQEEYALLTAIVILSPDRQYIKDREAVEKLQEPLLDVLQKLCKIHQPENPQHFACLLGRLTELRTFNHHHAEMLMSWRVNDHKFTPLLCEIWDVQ
Androgen receptor (Homo sapiens), sequence (P10275 whole entry, looked up, the tested form may be a part): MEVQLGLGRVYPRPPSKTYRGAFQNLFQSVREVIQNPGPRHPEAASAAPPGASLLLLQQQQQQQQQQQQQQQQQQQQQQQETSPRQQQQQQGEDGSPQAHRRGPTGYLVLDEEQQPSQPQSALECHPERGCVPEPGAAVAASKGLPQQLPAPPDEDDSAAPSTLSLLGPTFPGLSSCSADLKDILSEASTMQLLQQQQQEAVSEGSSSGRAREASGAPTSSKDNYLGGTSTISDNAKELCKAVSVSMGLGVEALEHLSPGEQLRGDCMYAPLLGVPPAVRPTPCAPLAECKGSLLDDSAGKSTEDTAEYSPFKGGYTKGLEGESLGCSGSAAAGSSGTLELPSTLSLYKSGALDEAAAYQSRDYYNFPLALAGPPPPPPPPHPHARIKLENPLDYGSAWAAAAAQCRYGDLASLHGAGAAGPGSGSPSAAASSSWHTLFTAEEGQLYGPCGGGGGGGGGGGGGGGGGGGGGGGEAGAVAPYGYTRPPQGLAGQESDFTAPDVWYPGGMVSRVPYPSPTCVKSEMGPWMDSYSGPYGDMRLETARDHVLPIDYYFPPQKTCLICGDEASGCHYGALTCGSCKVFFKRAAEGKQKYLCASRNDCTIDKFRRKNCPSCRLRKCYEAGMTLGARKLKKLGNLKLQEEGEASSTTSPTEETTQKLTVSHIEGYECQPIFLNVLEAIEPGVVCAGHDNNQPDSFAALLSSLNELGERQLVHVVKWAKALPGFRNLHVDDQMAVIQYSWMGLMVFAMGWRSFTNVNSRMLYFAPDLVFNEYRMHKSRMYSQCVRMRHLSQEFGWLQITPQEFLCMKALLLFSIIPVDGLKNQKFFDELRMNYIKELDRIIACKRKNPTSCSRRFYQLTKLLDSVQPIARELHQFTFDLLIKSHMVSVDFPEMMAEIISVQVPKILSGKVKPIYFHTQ

As to `COP(=S)(OC)Oc1ccc(S(=O)(=O)N(C)C)cc1`, the compound was called inactive in [1], in test [2], in test [4], in [5], in test [6] and in [7]. For the same compound, the result in [8], in test [9], in test [10], in test [11], in test [12] and in test [13] was inactive. In addition, the AC50 in [3] was 38.8 µM (active).

Consider `CCC(C)c1cccc(C(C)CC)c1O` (stereo not given), for which the outcome in [1], in [2], in test [3], in test [5], in test [15] and in [11] was inactive. Besides, the call in test [12], in test [16] and in test [13] was inactive. The AC50 in test [14] is 24.4 µM (active); in test [9], 14.3 µM (active); in test [17] it was 33.4 µM (active).

Take `C=C(C)C(=O)[O][Sn]([CH2]CCC)([CH2]CCC)[CH2]CCC`: the call in [1], in test [2], in test [14], in test [11], in [12] and in [13] was inactive. In addition, the AC50 in test [3] is 0.185 µM (active); in [5], 0.608 µM (active); in test [17] it was 0.00168 µM (active).

`COc1cc2c(cc1OC)[C@@]13CCN4CC5=CCO[C@H]6CC(=O)N2[C@H]1[C@H]6[C@H]5C[C@H]43`: the compound was classed as inactive in [1], in test [2], in [3], in test [14], in [5] and in test [7]. In addition, the outcome in [11], in test [16] and in test [13] was inactive.

As to `CC(C)c1ccc(CO)cc1`, the compound was called inactive in test [1], in [2], in [4], in test [5], in test [7] and in [15]. Moreover, the outcome in test [9], in test [12], in test [16] and in test [13] was inactive. Also, the half-maximal activity concentration (AC50) in test [3] is 36.2 µM (active); in [14], 60.1 µM (active).

`CC(=[OH+])/C=C(/C)[O-].CC(=[OH+])/C=C(/C)[O-].CC(=[OH+])/C=C(/C)[O-].[Al]`: the compound was classed as inactive in [1], in test [2], in test [3], in [5], in [7] and in test [18]. Further, the compound was classed as inactive in test [11], in test [12], in test [17] and in [13].
